Results reported in article PMC12136788.
Whole data set: some 5,800 sequences, median “enrichment r” near 0.68, cut for the highest 2% near 11. Not all results are given here.

B1: chr5:74627411:74627511:-|3pUTR|ENSG00000171617|msi1_unk|total|mutant (ssRNA)
RNA: GGGAGUUCUACAGUCCGACGAUCUUUGUAAAACUGUUAUUUUUUUUUUUUUCACAAUGUGAAACUGAAGGUCAAUAAAUUAUCCGAGAUUUUCUCUUCAUUAUGUGUGUGGGUCUUCAUUUGAAUAAGACACAAUUUGAGGCACAACAGAGGAUUGAGCAUCA
B2: chr10:68442948:68443070:-|CDS|ENSG00000138346|unk|total|mutant (ssRNA)
RNA: GGGAGUUCUACAGUCCGACGAUCCCCAAUUGUGAUGCUGCCCAAAACCGAAGAAGAAACCCAGCAUCUGAAGCAAACACACUCCGAAUAUUUCAGCCUUUGGUGUCUAAUGUUAACCCUGGAGUCACAAUCGAAGGAUAAUAACAACAGAGGAUUGAGCAUCA
B3: ENSG00000127995:stop:overlap|stop_codon|ENSG00000127995|stop_codon|NA|stop_codon (ssRNA)
RNA: GGGAGUUCUACAGUCCGACGAUCUAGCUGCAUUUUUUUGUGGACUCCUCAUCUUAUCAUCCAUUCAAGAUAAAUCAAAACAUUAGGUUCCAAAAAUUCUAAAAAACCUAAACUCUUCAGGCUACCUUUGUGUGUCUCUAGAAGCAACAGAGGAUUGAGCAUCA
B4: chr12:13219749:13219850:+|3pUTR|ENSG00000134531|unk|total|mutant (ssRNA)
RNA: GGGAGUUCUACAGUCCGACGAUCACAACAGUGGAUGGGGAGGAAGAACAGACUUUUGAGCUCUUCCCAAUACCGGAAUGUGUCCGUUCUAAAAAUUUUCUUAAGUUGUUUGCUUGGAACUCAGAGUAUAUUUUUCCAUACGAACAACAGAGGAUUGAGCAUCA
B5: chr10:128098466:128098636:-|3pUTR|ENSG00000148773|msi1|total|mutant (ssRNA)
RNA: GGGAGUUCUACAGUCCGACGAUCUCCUUUCCUUUCUGAAAAUAAAGUUUUGUGCUUUGGAGAAUGACUCGUGAGCACAUCUUCCGGGACCAAGAGUGACUUUCUGUAAGGAGUGACUCGUGGCUUGCCUUGGUCUCUUGGGAACAACAGAGGAUUGAGCAUCA
B6: chr7:137014887:137014989:+|CDS|ENSG00000181072|unk|total|mutant (ssRNA)
RNA: GGGAGUUCUACAGUCCGACGAUCGCUACUUGGCUACUGAUCCGAGAACGCAAAAUGAAUAACUCAACAAACUCCUCUAACAACCGCCUGGCUCUUACAAGUCCUUAUAAGACAUUUGAAGUGGUGUUUAUUGUCCUGGUGGCUCAACAGAGGAUUGAGCAUCA
B7: chr17:8173470:8173636:-|3pUTR|ENSG00000179029|msi1|total|mutant (ssRNA)
RNA: GGGAGUUCUACAGUCCGACGAUCUGUUUGUCUGUAUCGUCAGGUGGGAUAAUCCUUACCUGUUCCUCCUCCGGAGGGCAGAUCCGAACAUGAUGAUUGGAGAUGCAUGAAACGUGAUUAACGUCUCUGCGUAAUCAGGACUUGCAACAGAGGAUUGAGCAUCA
B8: ENSG00000124766:be:win_3601|3pUTR|ENSG00000124766|bound_else_gene|NA|bound_elsewhere_windowed (ssRNA)
RNA: GGGAGUUCUACAGUCCGACGAUCUGUACUGCGUUUUUCAUUCUUGUAUUUGACUAUUUAAUCCUUUCUACUUGUCGCUAAAUAUAAUUGUUUUAGUCUUAUGGCAUGAUGAUAGCAUAUGUGUUCAGGUUUAUAGCUGUUGUGCAACAGAGGAUUGAGCAUCA
B9: ENSG00000198589:be:win_7751|CDS|ENSG00000198589|bound_else_gene|NA|bound_elsewhere_windowed (ssRNA)
RNA: GGGAGUUCUACAGUCCGACGAUCAAGUGCAUUCCCAGUGCUUUGUCAUCACUUCAGACAACCGCUAUAUUCUCGUCUGUGGCUUCUGGGAUAAAAGUUUCAGAGUCUAUUCUACAGACACAGGAAGAUUGAUCCAAGUGGUGUCAACAGAGGAUUGAGCAUCA
B10: ENSG00000198589:be:win_2051|CDS|ENSG00000198589|bound_else_gene|NA|bound_elsewhere_windowed (ssRNA)
RNA: GGGAGUUCUACAGUCCGACGAUCUACUGACUAUGCAUGAGGAUGACAAUCUAAUGGAUGUCCUACAGCUGCUUGUUGCAUUAAUGUCAGAACACCCUAACUCUAUGAUUCCUGCUUUUGACCAAAGGAAUGGGUUACGUGUUACAACAGAGGAUUGAGCAUCA
B11: chr17:42842016:42842117:+|3pUTR|ENSG00000131467|msi1|FALSE|unique (ssRNA)
RNA: GGGAGUUCUACAGUCCGACGAUCUUACUGUUUCUUUCCUCUGUGGGGCAUUGGAUCCUCCCACAGUUGCCCUGGUGAUGACUUAGGGCUUCCCAUCUGUGUACAUCCCACUUUGAAUCUUGAUCGUGACAAGAAAUACCUUAGCAACAGAGGAUUGAGCAUCA
B12: chr6:132296306:132296407:-|3pUTR|ENSG00000079931|msi1|FALSE|unique (ssRNA)
RNA: GGGAGUUCUACAGUCCGACGAUCAUGGGAAACAUAGAAAUGGUAUGUAUUAAUAACUGAUCAUAGGCUGAGGAGAAAAAAUGUAGCUGGCUGCAAACCCAGUGCUGUGAGGUGACUUAUAUGAGGUUCCAGAUCAAAGACAGGCAACAGAGGAUUGAGCAUCA
B13: chr2:69942770:69942871:+|3pUTR|ENSG00000059728|unk|total|mutant (ssRNA)
RNA: GGGAGUUCUACAGUCCGACGAUCUGUUUCCAGAUGUUUCUUUAUGUAAAUAUGACGCCAAUGUAAAUCCUGUGUCAAGAUCACCGAGAAUGGUGCUUUUUACUACAGUCCGCACAUGCAUUUUCCGAAACUACUACAUGUUUUCAACAGAGGAUUGAGCAUCA
B14: ENSG00000107863:be:win_51|CDS|ENSG00000107863|bound_else_gene|NA|bound_elsewhere_windowed (ssRNA)
RNA: GGGAGUUCUACAGUCCGACGAUCCAAGGCCUGCGAGGUCUCAAAAAAUAAAGAUGGAAAAGAACAAAGUGAAACUGUAUCACUGUCUGAAGAUGAAACAUUCUCCUGGCCAGGUCCCAAAACAGUUACGUUGAAAAGAACAUCCAACAGAGGAUUGAGCAUCA

molecular target: T1, UNK ZnF1-6 (called full-length) (human, UniProt Q9C0B0 30-357); test: nsRBNS (natural sequence RNA bind-n-seq); RBNS binding buffer (assumed for nsRBNS): 25 mM Tris pH 7.5, 150 mM KCl, 3 mM MgCl2, 0.01% Triton X-100, 500 ug/ml BSA, 20 U/ml SUPERase-In, 4 C; UNK is unkempt and MSI1 is Musashi-1; names of the RNAs are library labels; protein concentration not given here; high values mean tight binding
T1 sequence: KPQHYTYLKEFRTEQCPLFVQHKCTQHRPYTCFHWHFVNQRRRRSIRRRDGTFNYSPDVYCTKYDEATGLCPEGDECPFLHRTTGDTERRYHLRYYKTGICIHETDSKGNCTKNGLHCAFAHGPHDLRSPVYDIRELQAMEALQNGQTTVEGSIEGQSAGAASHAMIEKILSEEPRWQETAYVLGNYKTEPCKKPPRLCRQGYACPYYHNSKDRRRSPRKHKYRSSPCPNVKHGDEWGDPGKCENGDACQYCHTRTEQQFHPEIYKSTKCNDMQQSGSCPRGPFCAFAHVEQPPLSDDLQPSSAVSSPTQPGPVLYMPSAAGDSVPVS

First: B1
Second: B2
The binding signal of the first is higher: 0.75 enrichment R for the first, 0.471 enrichment R for the second.

Compared with B3, B4 is lower in binding signal: 0.828 enrichment R for the first, 0.58 enrichment R for the second.

Going from B5 to B6, the binding signal falls from 0.483 enrichment R to 0.461 enrichment R.

Compared with B7, B8 is higher in binding signal: 0.686 enrichment R for the first, 0.795 enrichment R for the second.

Compared with B9, B10 is higher in binding signal: 0.285 enrichment R for the first, 0.35 enrichment R for the second.

First: B11
Second: B12
The binding signal of the first is lower: 0.557 enrichment R for the first, 0.863 enrichment R for the second.

Going from B13 to B14, the binding signal rises from 0.355 enrichment R to 0.505 enrichment R.
